In the library only some 7.6% were active in any assay of this set; here they are far more common.
p53 reactivator – re-activators of mutant p53. H1299 p53-A138V BP100-luciferase reporter, luminescence, 24 h. Potency, µM (top dose mostly 92.2 µM), actives largely listed as activators. hit rate 0.063% among 320,000; further: nearly all actives have a fitted effect of over 45% in size
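H1299 (p53-null), stable ts p53-A138V + BP100-Luc; 1000 cells/well, Opti-MEM/10% FBS; cpd 4 pt, 1:5; 24 h, 37 deg C, 5% CO2; detection reagent 10 min RT; luminescence.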
BRCA1 expr up – increases BRCA1 expression; MCF7-BRCA1-FFLuc reporter, luminescence, 48 h; response scale: scaled: vehicle 0%, 10 µM genistein 100%; Potency, µM (doses to about 46.1 µM), most hits filed as activators; hit rate 1.1% among 380,000; AID 624202; further: nearly all actives have a fitted effect of over 80% in size
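Quantitative HTS in MCF7 cells stably reporting BRCA1 expression via firefly luciferase. Compound treatment lasts 48 h at 37 °C in phenol-red free MEM. Activation is expressed relative to genistein at 10 microM and DMSO.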
VP16 counter – inhibits Gal4-VP16 luciferase reporter, ROR gamma counter-screen; Drosophila S2 Gal4-VP16 UAS-luciferase, luminescence, 20 h; AID 2546; Potency, µM (titrated, usually from 53.6 µM), usual class: inhibitors; hit rate 3.5% among 310,000;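 further: Gal4-VP16 expression switched on by copper sulfate through the metallothionein promoter; nearly all actives have a fitted effect of over 50% in size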
ELG1 repair inh – ELG1-dependent DNA repair inhibition; HEK293T ELG1-luciferase reporter, luminescence, 16 h; DNA damage induced by 5-fluorouridine; Potency, µM (highest dose often 46.1 µM), most hits filed as inhibitors; hit rate 2.3% among 330,000; AID 504467; further: nearly all actives have a fitted effect of over 55% in size
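Cells (2,000 per well) received 5-fluorouridine plus test compound or DMSO and were incubated 16 hr at 37 °C, 5% CO2. Luciferase activity was read by luminescence 30 min after ONE-Glo addition; signal suppression marked inhibition of damage-induced ELG1 function.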
RORgamma inh – blocks mouse ROR gamma transcriptional activity. Potency, µM (series often up to 53.6 µM), actives largely listed as inhibitors. AID 2551. hit rate 5.4% among 310,000. Drosophila S2 Gal4-RORgamma UAS-luciferase reporter, 20 h; further: nearly all actives have a fitted effect of over 60% in size
Target sequence (P51450 whole entry, looked up, the tested form may be a part): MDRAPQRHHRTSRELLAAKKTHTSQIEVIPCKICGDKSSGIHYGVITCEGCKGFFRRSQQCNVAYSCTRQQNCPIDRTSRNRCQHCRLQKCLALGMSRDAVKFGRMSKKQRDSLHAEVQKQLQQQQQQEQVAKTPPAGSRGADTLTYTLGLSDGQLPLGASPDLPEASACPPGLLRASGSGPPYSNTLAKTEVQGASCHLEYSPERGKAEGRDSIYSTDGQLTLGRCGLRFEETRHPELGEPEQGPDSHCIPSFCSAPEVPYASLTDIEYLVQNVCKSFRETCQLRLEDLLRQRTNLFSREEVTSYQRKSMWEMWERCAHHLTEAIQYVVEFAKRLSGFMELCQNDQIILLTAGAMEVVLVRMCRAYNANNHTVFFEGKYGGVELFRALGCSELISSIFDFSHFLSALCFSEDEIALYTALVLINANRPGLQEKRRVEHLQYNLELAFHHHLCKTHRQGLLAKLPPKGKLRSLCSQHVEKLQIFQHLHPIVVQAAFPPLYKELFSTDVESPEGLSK
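In this cell-based reporter format, copper sulfate (700 uM final) drives Gal4–ROR gamma fusion expression from a metallothionein promoter in Drosophila Schneider cells; compounds preincubated 1 hr, reporter read after 20 hr at ambient temperature.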
Giardia killer – Giardia lamblia killing; hit rate 0.15% among 340,000; activity change, % at 7.66 µM, hits read low; Giardia lamblia trophozoite viability; in the data active means activity change below about -80%; inconclusive means between about -30% and that limit;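 further: parasites exposed to compound for two days anaerobically before the ATP read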
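Luminescent ATP signal served as the viability read-out, measured 15-30 min after adding ATP detection reagent to trophozoites that had been incubated with compounds for 48 hrs at 37 deg C anaerobically at 100 cells/well.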
Of the large screens only hits and unclear results are named; the others gave an inactive call; ! = repeats disagree. Unless noted, the call rests on the fitted dose curve; in most records, active means well fitted curve in the direction sought with a large enough effect; inconclusive means small, poorly fitted or top-dose-only effect, or another doubt; inactive means no such curve, though single readings can be large; an effect the other way counts as inactive or inconclusive.

O=C(N/N=C/c1c(O)n(Cc2ccccc2)c(=O)[nH]c1=O)c1ccccc1O	p53 reactivator 32µM, VP16 counter inconclusive, RORgamma inh 11µM
O=c1c2ccccc2nc(/C=C/c2ccc3c(c2)OCO3)n1-c1cccc(O)c1	ELG1 repair inh 16µM
O=c1[nH]c(=S)n(Cc2ccc(F)cc2)c(O)c1C=NCC1CCCO1 (stereo unspecified)	none
C[C@@H]1CN([C@@H](C)CO)C(=O)c2cccc(NC(=O)c3ccncc3)c2O[C@@H]1CN(C)Cc1ccc(-c2ccccc2)cc1	none (no result: VP16 counter, RORgamma inh)
O=C(N/N=C/c1c(O)n(Cc2ccc(F)cc2)c(=O)[nH]c1=O)c1ccccc1O	VP16 counter inconclusive, RORgamma inh inconclusive
CC(=NCCc1c[nH]c2ccccc12)c1c(O)n(Cc2ccccc2)c(=O)[nH]c1=O	ELG1 repair inh inconclusive
CCS(=O)(=O)Nc1ccc(C2=NN(C(=O)c3ccco3)C(c3ccc(Cl)o3)C2)cc1 (stereo unspecified)	ELG1 repair inh inconclusive (no result: VP16 counter, RORgamma inh)
CCn1c(O)c(/C=N/NC(=O)c2ccccc2)c(=O)[nH]c1=S	VP16 counter inconclusive, ELG1 repair inh inconclusive, RORgamma inh 7.1µM
COc1cc(/C=C(/C)[N+](=O)[O-])ccc1OCc1ccccc1Cl	VP16 counter inconclusive, ELG1 repair inh inconclusive, RORgamma inh 4µM
C=CCc1c(C)nc(C)nc1N/N=C/c1ccc(N(C)C)cc1	VP16 counter inconclusive, ELG1 repair inh inconclusive, RORgamma inh 4.5µM
CCOC(=O)c1cc(CC)sc1/N=C/c1c(O)[nH]c(=S)[nH]c1=O	VP16 counter inconclusive, RORgamma inh 17.8µM
Cc1cccc(C)c1-n1nnnc1C(c1cccs1)N1CCC2(CC1)C(=O)NCN2c1ccccc1 (stereo unspecified)	none (no result: p53 reactivator, VP16 counter, ELG1 repair inh, RORgamma inh, Giardia killer)
O=C(Nc1nccs1)C(Cl)(Cl)Cl	VP16 counter inconclusive, RORgamma inh inconclusive
CCc1ccccc1NC(=O)CSc1nnc([C@@H](N)Cc2c[nH]c3ccccc23)o1	none
COCCCOc1ccnc(CS(=O)c2nc3ccccc3[nH]2)c1C (stereo unspecified)	ELG1 repair inh inconclusive
Oc1ccccc1/C=N/NP(=S)(c1ccccc1)c1ccccc1	RORgamma inh 11.2µM
COC(=O)C(O)(c1ccc(NC(=S)NC(=O)c2ccc(Cl)cc2Cl)c(C)c1)C(F)(F)F (stereo unspecified)	p53 reactivator inconclusive, VP16 counter inconclusive, RORgamma inh 8.91µM
COC(=O)C1=C(c2c(C)noc2C)C[C@@H]2CC[C@H]1N2C(=O)NCc1ccco1	ELG1 repair inh inconclusive (no result: VP16 counter, RORgamma inh)
Cc1cc(C(=O)CS(=O)(=O)c2ccc(F)cc2)cc(C)c1OC(=O)N(C)C	BRCA1 expr up 3.98µM, VP16 counter inconclusive, ELG1 repair inh inconclusive
O=[N+]([O-])c1c(Cl)c(Cl)c(Cl)c(Cl)c1Cl	none (no result: p53 reactivator, ELG1 repair inh)
O=c1c2ccccc2nc(-c2ccco2)n1-c1cccnc1	none
COc1cc(OC)c(OC)cc1CN1CCN(C(=O)COc2ccc3ccccc3c2)CC1	ELG1 repair inh inconclusive
Cc1ccc(-n2c(/C=C/c3ccc4c(c3)OCO4)nc3ccccc3c2=O)cc1	ELG1 repair inh 18µM (no result: BRCA1 expr up, Giardia killer)
O=c1cc(CN2CC=C(c3ccccc3)CC2)c2c(ccc3ccccc32)o1	RORgamma inh 5.6µM
COc1cccc(C(=O)C2CCCN(Cc3cccc(C)n3)C2)c1 (stereo unspecified)	VP16 counter 14.1µM, RORgamma inh inconclusive
C=C1C(O)C2OC3(CCC(/C=C/C(C)C4CC(C)=CC5(OC(CC(C)(O)C(=O)O)CCC5O)O4)O3)CCC2OC1C(O)CC(C)C1OC2(CCCCO2)CCC1C (stereo unspecified)	VP16 counter 0.011µM, RORgamma inh 0.004µM (no result: p53 reactivator, BRCA1 expr up, ELG1 repair inh, Giardia killer)
C[C@H]1CN([C@@H](C)CO)C(=O)c2cc(NC(=O)C3CCCCC3)ccc2O[C@H]1CN(C)Cc1ccc(-c2ccccc2)cc1	ELG1 repair inh 10µM (no result: VP16 counter, RORgamma inh)
COC(=O)CC(=O)c1ccc2c(c1)OCO2	RORgamma inh inconclusive (no result: p53 reactivator, ELG1 repair inh)
Nc1cccc(SC2CC(=O)N(c3ccc(Cl)cc3C(=O)c3ccccc3)C2=O)c1 (stereo unspecified)	none (no result: p53 reactivator, VP16 counter, ELG1 repair inh, RORgamma inh, Giardia killer)
c1ccc2c(c1)-c1cccc3cccc-2c13	none
CC(=O)[O][Hg][c]1ccccc1	RORgamma inh 1.12µM (no result: p53 reactivator, BRCA1 expr up, ELG1 repair inh, Giardia killer)

Screening data: PubChem, National Center for Advancing Translational Sciences (NCATS)
